Source: PubChem BioAssay
“And” between values parts separate entries of the source, which are not always exact repeats. Identical values can stand only once. Records with an inconclusive call do not appear. The source made the active and inactive calls. Rule as the data show it, unless noted: active = inhibition above about 80%; inactive = the rest.

Experiments:
[1] = viability loss in pontine glioma line – cell-based, SU-DIPG-XIII, MIPE5.0, CellTiter-Glo, qHTS, dose response (AID 1347064; cut-off not given, nearly all actives have AC50 up to about 23 µM;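 as to AC50: cells exposed to compound for 48 hours before the viability read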); conditions: CellTiter-Glo ATP luminescence
[2] = viability loss in pontine glioma line – cell-based, SU-DIPG-XXV, MIPE5.0, CellTiter-Glo, qHTS, dose response (AID 1347065; cut-off not given, nearly all actives have AC50 up to about 26 µM;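 also: cells exposed to compound for 48 hours before ATP readout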); conditions: CellTiter-Glo ATP luminescence
[3] = growth inhibition, single agents and combos, LFS_MB_1R, cell-based, cisplatin or BGB combos, synergistic combos for chromothripsis tumors (AID 1671452); conditions: LFS_MB_1R medulloblastoma cells, stronger effect = higher value;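 also: cells exposed for 96 hours before readout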
[4] = growth inhibition, single agents and combos, CRL2098, cell-based, BGB or cisplatin IC20 combos, synergistic combos for chromothripsis tumors (AID 1671454); conditions: CRL2098 osteosarcoma cells, drug combinations, stronger effect = higher value;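 also: cells exposed for 96 h before readout; 0% = vehicle DMSO and 100% = killing by high DMSO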
[5] = growth inhibition, single agents and combos, HD-MB03, cell-based, BGB or cisplatin IC20 combos, synergistic combos for chromothripsis tumors (AID 1671455; in the data active = inhibition above about 83%;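 also: 0% = vehicle DMSO and 100% = high DMSO as cytotoxic control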); conditions: HD-MB03 medulloblastoma cells, stronger effect = higher value
[6] = growth inhibition, single agents and combos, UWB1.289, cell-based, BGB or cisplatin combos, synergistic combos for chromothripsis tumors (AID 1671456); conditions: UWB1.289 ovarian carcinoma cells, stronger effect = higher value;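 also: cells exposed to compound for four days; 0% = vehicle DMSO and 100% = killing by high DMSO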
[7] = growth inhibition, single agents and combos, LFS_MB_2R, cell-based, cisplatin combos, synergistic combos for chromothripsis tumors (AID 1671457); conditions: LFS_MB_2R medulloblastoma cells, stronger effect = higher value;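 also: cells exposed to compound for four days before readout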
[8] = growth inhibition, MDA-MB-436, cell-based, BGB or cisplatin combos, synergistic combos for chromothripsis tumors (AID 1671458; call rule not given here;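 also: cells exposed for 96 hours; 0% = vehicle DMSO and 100% = killing by high DMSO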); conditions: MDA-MB-436 breast carcinoma growth inhibition, drug combinations, stronger effect = higher value
[9] = UWB1.289_BRCA1 ovarian cancer growth, cell-based, BGB or cisplatin combinations (AID 1671459); conditions: UWB1.289 BRCA1 ovarian carcinoma, drug combinations, stronger effect = higher value
[10] = drug combination toxicity in non-malignant astrocytes – cell-based, BGB or cisplatin IC20 combos, cytotoxicity control for chromothriptic childhood tumor combination screen (AID 1671460); conditions: Human astrocytes, viability inhibition, drug combinations, at 0.5 µM, stronger effect = higher value;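 also: cells exposed to compounds for 96 hours before viability readout; 0% = vehicle and 100% = killing control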
[11] = BT084 cell growth, single and combined drugs, ICGC_MB145, cisplatin and BGB IC40 combos (AID 1671461); conditions: BT084 medulloblastoma cells, drug combinations, stronger effect = higher value;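 also: cells exposed to drugs for 96 hours; 0% = vehicle DMSO and 100% = high DMSO full killing control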
[12] = RCMB18 cell growth, single agent and combined, cisplatin and BGB IC40 combos (AID 1671462); conditions: RCMB18 medulloblastoma cells, stronger effect = higher value;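 also: cells exposed to compound for four days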
[13] = CRL1545 cell growth, single agent and combined, cisplatin and BGB IC20 combos (AID 1671464); conditions: CRL1545 osteosarcoma cells, stronger effect = higher value;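 also: cells exposed to compound for 96 hours before readout; 0% = vehicle DMSO and 100% = high DMSO killing control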
[14] = glutamate excitotoxicity neuroprotectants – cell-based, TUNEL DNA degradation staining, MNGlu (AID 1594; call rule not given here); conditions: motor neurons, glutamate-induced death, at 1 µM, stronger effect = higher value
[15] = compounds altering HSF1 focus formation in cells – imaging, Selleck Cancer Library (AID 1347162; in the data active = plate-normalised HSF1 focus index below about 0.46); conditions: human cells, HSF1 nuclear foci imaging, at 10 µM; SSMD: measured here: HSF1 foci SSMD mean; cell count: measured here: cell number; plate-normalised HSF1 focus index: stronger effect = lower value
[16] = measured here: combination with BGB IC40, at 0.05 µM
[17] = measured here: combination with cisplatin, at 0.5 µM
[18] = measured here: combination with cisplatin, at 5 µM
[19] = measured here: combination with BGB at IC20, at 0.5 µM
[20] = measured here: combination with cisplatin at IC20, at 0.5 µM
[21] = measured here: combo with BGB at IC20, at 0.5 µM
[22] = measured here: combo with cisplatin at IC20, at 0.5 µM
[23] = measured here: inhibition with BGB combination, at 0.05 µM
[24] = measured here: inhibition with cisplatin combination, at 0.05 µM
[25] = measured here: BGB combination, at 0.5 µM
[26] = measured here: BGB combination, at 5 µM
[27] = measured here: cisplatin combination, at 0.5 µM
[28] = measured here: cisplatin combination, at 5 µM
[29] = BGB combination, concentration series, at 5 µM
[30] = cisplatin combination, concentration series, at 5 µM
[31] = measured here: combo with BGB IC20
[32] = measured here: combo with cisplatin IC20
[33] = cisplatin combination, at 0.5 µM
[34] = measured here: BGB IC40 combination 0.05 uM, at 0.05 µM
[35] = measured here: BGB IC40 combination, at 0.05 µM
[36] = measured here: with BGB IC20 combination, at 0.5 µM
[37] = measured here: with cisplatin IC20 combination, at 0.5 µM

With `C=C(C)[C@H]1Cc2c(ccc3c2O[C@@H]2COc4cc(OC)c(OC)cc4[C@@H]2C3=O)O1` the AC50 [1] was 8.33 µM (active) and the AC50 [2] was 1.18 µM (active).

For `O=C(O)CCCc1ccc(N(CCCl)CCCl)cc1`, the inhibition ([3]; at 0.5 µM) was 1.38% (inactive), the inhibition [3, 16] was -18.1% and the inhibition [3, 17] was 34.7%. For the same molecule, the inhibition [3, 18] was 17.9%, the inhibition ([4]; at 0.5 µM) was -43.4% (inactive) and the inhibition [4, 19] was -73.2%. For the same molecule, the inhibition [4, 20] was -65.8%, the inhibition ([5]; at 0.5 µM) was -3.23% (inactive) and the inhibition [5, 21] was -9.02%. The inhibition [5, 22] was 0.904%, the inhibition ([6]; at 0.5 µM) was -7.41% (inactive) and the inhibition [6, 23] was -22.1%. For the same molecule, the inhibition [6, 24] was -7.19%, the inhibition ([7]; at 0.5 µM) was -24.2% (inactive) and the inhibition [7, 17] was -24.7%. The inhibition [7, 18] was -25.9%, the inhibition ([8]; at 0.5 µM) was -23.5% (inactive) and the inhibition [8, 25] was -17.2%. It also gave an inhibition [8, 26] of -7.5%, an inhibition [8, 27] of -37.9% and an inhibition [8, 28] of -2.83%. The inhibition [9, 29] was -9.82%, the inhibition ([9]; at 0.5 µM) was -20.2% (inactive) and the inhibition [9, 30] was 4.66%. The inhibition [10] was -13.8% (inactive), the inhibition [10, 31] was -14.7% and the inhibition [10, 32] was -9.75%. The inhibition ([11]; at 0.5 µM) was -18.3% (inactive), the inhibition [11, 33] was -2.56% and the inhibition ([11]; cisplatin combination, at 5 µM) was -9.03%. For the same molecule, the inhibition [11, 34] was 37.2%, the inhibition ([11]; single agent, at 5 µM) was -26.4% and the inhibition ([12]; at 0.5 µM) was -21.5% (inactive). It also gave an inhibition ([12]; cisplatin combo, at 5 µM) of -8.27%, an inhibition [12, 35] of -18.3% and an inhibition [12, 17] of -40%. The inhibition ([12]; single agent, at 5 µM) was -21%, the inhibition ([13]; at 0.5 µM) was -17.8% (inactive) and the inhibition [13, 36] was -15.9%. For the same molecule, the inhibition [13, 37] was -18.8%, the inhibition ([13]; single agent, at 0.05 µM) was 15.9% and the inhibition ([13]; single agent, at 5 µM) was 10.1%.

In the case of `CN(C)[C@@H]1C(=O)C(C(N)=O)=C(O)[C@@]2(O)C(=O)C3=C(O)c4c(O)cccc4[C@@](C)(O)[C@H]3C[C@@H]12`, the outcome [2] is reported as “inactive”.

With `CC(CCc1ccccc1)NC(C)C(O)c1ccc(O)cc1` (stereo not drawn) the protection [14] was 40% (active).

With `O=P1(N(CCCl)CCCl)NCCCO1` (stereo not drawn) the outcome [1] was “inactive”, the SSMD [15] was 1.32 and the cell count [15] was 7410. For the same molecule, the plate-normalised HSF1 focus index [15] was 1.05 (inactive), the inhibition ([3]; at 0.5 µM) was -27.2% (inactive) and -18.7% (inactive) and the inhibition [3, 16] was -28.1% and -17.9%. For the same molecule, the inhibition [3, 17] was -62% and -22.2%, the inhibition [3, 18] was -58.8% and -8.04% and the inhibition ([4]; at 0.5 µM) was -64.7% (inactive) and -26.3% (inactive). The inhibition [4, 19] was -52.1% and -36.9%, the inhibition [4, 20] was -105% and -14.6% and the inhibition ([5]; at 0.5 µM) was -15.6% (inactive) and -8.72% (inactive). For the same molecule, the inhibition [5, 21] was -13.1% and -5.67%, the inhibition [5, 22] was -23.9% and -12.6% and the inhibition ([6]; at 0.5 µM) was -11% (inactive) and -0.72% (inactive). The inhibition [6, 23] was 0.467% and -11.6%, the inhibition [6, 24] was -17.5% and -3.57% and the inhibition ([7]; at 0.5 µM) was -8.87% (inactive) and -10.9% (inactive). The inhibition [7, 17] was -12.2% and -3.73%, the inhibition [7, 18] was -12% and -15.2% and the inhibition ([8]; at 0.5 µM) was -6.84% (inactive) and -18.8% (inactive). For the same molecule, the inhibition [8, 25] was -4.29% and -16.7%, the inhibition [8, 26] was -11.8% and -7.83% and the inhibition [8, 27] was -1.92% and -34.6%. The inhibition [8, 28] was -42.1% and -18.1%, the inhibition [9, 29] was -8.88% and 6.63% and the inhibition ([9]; at 0.5 µM) was -10.4% (inactive) and -3.19% (inactive). The inhibition [9, 30] was -43.5% and 10.9%, the inhibition [10] was 1.59% (inactive) and 8.63% (inactive) and the inhibition [10, 31] was 0.13% and 3.09%. For the same molecule, the inhibition [10, 32] was 6.54% and 14.4%, the inhibition ([11]; at 0.5 µM) was -9.95% (inactive) and -11.7% (inactive) and the inhibition [11, 33] was -36.8% and -12%. For the same molecule, the inhibition ([11]; cisplatin combination, at 5 µM) was -1.57% and -57.3%, the inhibition [11, 34] was -19.2% and 1.38% and the inhibition ([11]; single agent, at 5 µM) was -9.56% and -21.4%. The inhibition ([12]; at 0.5 µM) was -4.96% (inactive) and -6.79% (inactive), the inhibition ([12]; cisplatin combo, at 5 µM) was -39% and 8.55% and the inhibition [12, 35] was -12.6% and 10%. The inhibition [12, 17] was -20.8% and 7.02%, the inhibition ([12]; single agent, at 5 µM) was -6.86% and -4.77% and the inhibition ([13]; at 0.5 µM) was -20.8% (inactive) and -21.4% (inactive). For the same molecule, the inhibition [13, 36] was -33.7% and 3.63%, the inhibition [13, 37] was -16.2% and -34% and the inhibition ([13]; single agent, at 0.05 µM) was -25% and -2.49%. The inhibition ([13]; single agent, at 5 µM) was 10.9% and -41%.

For `CN1C(=O)CCS(=O)(=O)C1c1ccc(Cl)cc1` (stereo not drawn), the outcome [1] was “inactive”.
